# Source: PubChem BioAssay (NCATS)
# Results filed as inconclusive are left out. A call without a number means that no potency is given here. Unmarked numbers belong to inactive results. The source made the active and inactive calls. Calls come from the whole dose curve; as a rule, active = well fitted inhibition curve with a large enough effect; inconclusive = small, poorly fitted or top-dose-only effect; inactive = flat fitted curve, though single readings scatter.
# Assays:
# [1] = system: P93_24; assay: qHTS profiling for inhibitors of Plasmodium falciparum proliferation (AID 504749); note: potency is the fitted concentration of half-maximal effect; details: P. falciparum in erythrocytes, SYBR Green DNA, 72 h; series mostly up to 28.7 µM
# Outline: (§1)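 SYBR Green fluorescence (ex 485 nm, em 535 nm) reports parasite DNA after 72 h compound exposure of infected red cells at 0.3% parasitemia, 2.5% hematocrit; signal normalized to 0.29 uM artemisinin and vehicle wells.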
# [2] = system: P94_40; assay: as above; details: P. falciparum in erythrocytes, SYBR Green DNA, 72 h; series mostly up to 28.7 µM
# Outline: as §1
# [3] = system: PAD; assay: as above; details: P. falciparum in erythrocytes, SYBR Green DNA, 72 h; series mostly up to 28.7 µM
# Outline: as §1
# [4] = system: PC15; assay: as above; details: P. falciparum in erythrocytes, SYBR Green DNA, 72 h; series mostly up to 28.7 µM
# Outline: as §1
# [5] = system: PC26; assay: as above; details: P. falciparum in erythrocytes, SYBR Green DNA, 72 h; series mostly up to 28.7 µM
# Outline: as §1
# [6] = system: PC49; assay: as above; details: P. falciparum in erythrocytes, SYBR Green DNA, 72 h; series mostly up to 28.7 µM
# Outline: as §1
# [7] = system: SC27B; assay: as above; details: P. falciparum in erythrocytes, SYBR Green DNA, 72 h; series mostly up to 28.7 µM
# Outline: as §1
# [8] = system: TAB109; assay: as above; details: P. falciparum in erythrocytes, SYBR Green DNA, 72 h; series mostly up to 28.7 µM
# Outline: as §1
# [9] = system: TAB113; assay: as above; details: P. falciparum in erythrocytes, SYBR Green DNA, 72 h; series mostly up to 28.7 µM
# Outline: as §1
# [10] = system: TAB165; assay: as above; details: P. falciparum in erythrocytes, SYBR Green DNA, 72 h; series mostly up to 28.7 µM
# Outline: as §1
# [11] = system: W2; assay: as above; details: P. falciparum in erythrocytes, SYBR Green DNA, 72 h; series mostly up to 28.7 µM
# Outline: as §1
# [12] = system: CRL-7250; assay: Cytotoxic Profiling of Annotated Libraries Using Quantitative High-Throughput Screening (AID 1296008); details: Five cell lines viability, CellTiter-Glo ATP luminescence, 48-72 h; active compounds read low
# Outline: (§2)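 Cells exposed to compounds for 48 or 72 hr at 37 degrees Celsius. Viability read as ATP-coupled luminescence with CellTiter-Glo after 10 min at room temperature.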
# [13] = system: HEK293; assay: as above; details: Five cell lines viability, CellTiter-Glo ATP luminescence, 48-72 h; active compounds read low
# Outline: as §2
# [14] = system: HaCat; assay: as above; details: Five cell lines viability, CellTiter-Glo ATP luminescence, 48-72 h; active compounds read low
# Outline: as §2
# [15] = system: KB-3-1; assay: as above; details: Five cell lines viability, CellTiter-Glo ATP luminescence, 48-72 h, active compounds read low
# Outline: as §2
# [16] = system: NIH3T3; assay: as above; details: Five cell lines viability, CellTiter-Glo ATP luminescence, 48-72 h; active compounds read low
# Outline: as §2
# [17] = system: HEK293T; assay: qHTS assay to identify novel small-molecules to repurpose for Merkel cell carcinoma treatment (AID 1296009); details: MCC and control cell lines, CellTiter-Glo viability, 72 h; at 44.8 µM (top of the series) unless noted
# Outline: (§3)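 CellTiter-Glo luminescence after 72 hr compound exposure at 37 degree celsius gave cell viability. Libraries NPC and MIPE were run as 8- and 11-point dose responses; RLUs normalized to DMSO (negative) and no-cell (cytotoxicity) controls.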
# [18] = system: MCC-13; assay: as above; details: MCC and control cell lines, CellTiter-Glo viability, 72 h; series mostly up to 46 µM
# Outline: as §3
# [19] = system: MCC-26; assay: as above; details: MCC and control cell lines, CellTiter-Glo viability, 72 h; series mostly up to 46 µM
# Outline: as §3
# Note: nearly all actives have a fitted effect of over 60% in size.
compound,measurement,setting,value
C[C@@H]1O[C@@H](OC[C@H]2O[C@@H](Oc3c(-c4ccc(O)c(O)c4)oc4cc(O)cc(O)c4c3=O)[C@H](O)[C@@H](O)[C@@H]2O)[C@H](O)[C@H](O)[C@H]1O,Potency,[1],inactive
same,Potency,[2],inactive
same,Potency,[3],inactive
same,Potency,[4],inactive
same,Potency,[5],inactive
same,Potency,[6],inactive
same,Potency,[7],inactive
same,Potency,[8],inactive
same,Potency,[9],inactive
same,Potency,[10],inactive
same,Potency,[11],inactive
same,max response,[12],-4.29%
same,outcome,[13],inactive
same,max response,[14],2.78%
same,max response,[15],16.6%
same,max response,[16],-8.53%
same,outcome,[17],inactive
same,outcome,[18],inactive
same,outcome,[19],inactive
CCN(CC)S(=O)(=O)c1ccc(C(=O)O)cc1,Potency,[1],inactive
same,Potency,[2],inactive
same,Potency,[3],inactive
same,Potency,[4],inactive
same,Potency,[5],inactive
same,Potency,[6],inactive
same,Potency,[7],inactive
same,Potency,[8],inactive
same,Potency,[9],inactive
same,Potency,[10],inactive
same,Potency,[11],inactive
same,max response,[12],-2.94%
same,outcome,[13],inactive
same,max response,[14],1.67%
same,max response,[15],7.96%
same,max response,[16],-6.52%
same,outcome,[17],inactive
same,outcome,[18],inactive
same,outcome,[19],inactive
NCc1ccc(S(N)(=O)=O)cc1,Potency,[2],inactive
same,Potency,[3],inactive
same,Potency,[4],inactive
same,Potency,[6],inactive
same,Potency,[7],inactive
same,Potency,[8],inactive
same,max response,[12],-8.65%
same,outcome,[13],inactive
same,max response,[14],-6.18%
same,max response,[15],-7.46%
same,max response,[16],1.15%
same,outcome,[17],inactive
same,outcome,[18],inactive
same,outcome,[19],inactive
CCCCCCCCCCOc1cc2c(=O)c(C(=O)OCC)c[nH]c2cc1OCC,Potency,[1],3.2 nM (active)
same,Potency,[2],3.2 nM (active)
same,Potency,[3],3.5 nM (active)
same,Potency,[4],6.3 nM (active)
same,Potency,[6],7.9 nM (active)
same,Potency,[7],2.5 nM (active)
same,Potency,[8],2.5 nM (active)
same,Potency,[9],2.8 nM (active)
same,Potency,[10],1.3 nM (active)
same,Potency,[11],1.7 nM (active)
same,outcome,[12],inactive
same,outcome,[13],inactive
same,max response,[14],-5.57%
same,max response,[15],7.91%
same,max response,[16],-1.43%
same,outcome,[17],inactive [at 4.96 µM]
same,"activity change, negative = cytotoxicity",[18],9.19% [at 4.84 µM]
same,"activity change, negative = cytotoxicity",[19],-1.97% [at 4.84 µM]
CC(C(=O)O)c1ccc2c(c1)Cc1cccnc1O2 (configuration not stated),Potency,[1],inactive
same,Potency,[2],inactive
same,Potency,[3],inactive
same,Potency,[4],inactive
same,Potency,[5],inactive
same,Potency,[6],inactive
same,Potency,[7],inactive
same,Potency,[8],inactive
same,Potency,[9],inactive
same,Potency,[10],inactive
same,Potency,[11],inactive
same,max response,[12],-6.8%
same,outcome,[13],inactive
same,max response,[14],-5.6%
same,max response,[15],-7.45%
same,max response,[16],-7.1%
same,outcome,[17],inactive
same,outcome,[18],inactive
Nc1ccc(S(=O)(=O)c2ccc(N)cc2)cc1,Potency,[1],inactive
same,Potency,[2],inactive
same,Potency,[3],inactive
same,Potency,[4],inactive
same,Potency,[5],inactive
same,Potency,[6],inactive
same,Potency,[7],inactive
same,Potency,[8],inactive
same,Potency,[9],inactive
same,Potency,[10],inactive
same,Potency,[11],inactive
same,max response,[12],2.75%
same,outcome,[13],inactive
same,max response,[14],2.48%
same,max response,[15],-3.79%
same,max response,[16],3.17%
same,outcome,[17],inactive
same,outcome,[18],inactive
same,outcome,[19],inactive
